Here are results for 35 compounds from PubChem BioAssay.

SMILES strings stand for the structures.

The target of the first assay is Follistatin (Homo sapiens) (UniProt P19883). As to the kind of experiment: FST protein binding to printed compounds – biochemical, small-molecule microarray, 635/667 nm fluorescence, primary screen (AID 1132). The settings on record: 635 nm fluorescence, higher = more signal.
Chain of Follistatin (Homo sapiens) (P19883 whole entry, looked up): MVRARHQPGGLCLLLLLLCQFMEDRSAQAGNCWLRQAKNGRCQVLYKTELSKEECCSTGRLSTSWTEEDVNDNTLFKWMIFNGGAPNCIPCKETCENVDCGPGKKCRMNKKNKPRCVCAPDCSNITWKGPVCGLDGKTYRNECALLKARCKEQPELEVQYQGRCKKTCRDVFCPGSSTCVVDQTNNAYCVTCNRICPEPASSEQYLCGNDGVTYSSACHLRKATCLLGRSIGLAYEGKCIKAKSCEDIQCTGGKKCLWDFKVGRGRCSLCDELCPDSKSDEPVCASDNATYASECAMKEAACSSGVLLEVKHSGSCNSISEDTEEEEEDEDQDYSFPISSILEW
`COC(=O)[C@@]1(Cc2ccc(F)cc2)[C@H]2c3cc(C(=O)N(C)C)n(CC4CC4)c3C[C@H]2CN1C(=O)c1ccccc1`: the composite z-score was 0.581.
Regarding `O=C(NCc1ccc(F)cc1)[C@H]1C[C@H]2C(=O)N[C@@H](Cc3ccccc3)C(=O)N2[C@H]1c1ccc(O)cc1`, the composite z-score was 1.38.
`COc1ccc(C(=O)Nc2ccc(CN3C(=O)[C@@]4(O[C@@H](CC(=O)N5CCC[C@H]5CO)[C@H]([Si](C)(C)c5ccc(OC)cc5)[C@H]4C)c4ccccc43)cc2)cc1` registered a composite z-score of 1.33.
On to `CN(C)CCCNC(=O)[C@@]1(c2ccc([N+](=O)[O-])cc2)CC(=O)N(C2CCCCC2)[C@@H]1c1ccc(CO)cc1`, for which the composite z-score was found to be 0.928.
`C=CCN1C(=O)[C@@]2(O[C@@H](CCO)[C@H]([Si](C)(C)c3ccc(OC)cc3)[C@H]2C)c2cc(NC(=O)c3ccc(OC)cc3)ccc21` registered a composite z-score of 1.38.
With `C=C(CCCC)/C(=C/C[C@@H](OC(C)=O)c1ccccc1OCCO)c1cnc2ccccc2c1`, the composite z-score is 1.31.
Turning to `COC(=O)[C@@]1(Cc2ccc(OC)cc2)[C@H]2c3cc(C(=O)N(C)C)n(Cc4cccc5ccccc45)c3C[C@H]2CN1C(=O)c1ccccc1`, the composite z-score worked out at 0.202.
On the same count and under the same terms, the value for `CC(=O)NCCCC[C@@H]1NC(=O)[C@@H]2C[C@H](C(=O)NCCCCCCNC(=O)CS)[C@H](c3cccc(OCCO)c3)N2C1=O` was 1.24; that for `COCCOC(=O)N1C(=O)[C@@]2(c3cc(C#CCNC(N)=O)ccc31)[C@H](C(=O)NC[C@H](O)c1ccccc1)[C@H]1C(=O)O[C@H](c3ccccc3)[C@H](c3ccccc3)N1[C@@H]2c1ccccc1OCCO` was 1.07.
The compound `COC(=O)[C@@]1(Cc2ccc(OC)cc2)[C@H]2c3cc(C(=O)N4CCCC4)n(Cc4ccccc4)c3C[C@H]2CN1C(=O)c1ccccc1` showed a composite z-score of 0.506.
On to `C=C(CCCC)C(=O)CC[C@@H](OC(=O)c1cccnc1)c1ccc(CO)o1`, for which the composite z-score came to 1.25.
Compound `COc1ccc(C(=O)O[C@H]2CC[C@]3(C)C4=C(CCC3C2(C)C)[C@]2(C)CC[C@H]([C@H](C)CCCC(C)C)[C@@]2(C)CC4)cc1` (some centres not stated) gave a composite z-score of 0.625.
Take `[N-]=[N+]=NCc1ccccc1[C@@H]1OC(c2ccc(OCCCO)cc2)=N[C@]1(Cc1ccccc1N=[N+]=[N-])C(=O)N1CCOCC1`: the composite z-score stood at 1.31.
`COc1ccc([Si](C)(C)[C@@H]2[C@@H](CC(=O)N3Cc4ccccc4C[C@H]3CO)O[C@]3(C(=O)N(C)c4c(Br)cc(C)cc43)[C@H]2C)cc1`: the composite z-score turned out to be 1.35.
For `C=CC[C@@]1(C(=O)NCc2ccccc2)N=C(c2ccc(OCCCO)cc2)O[C@@H]1c1ccccc1N=[N+]=[N-]`, the composite z-score was determined as 1.28.
On to `CC(CO)N1C(=O)[C@@H]2C3C(=O)OCCC/C=C\[C@H]3OC23C=CCN(c2ccc4ccccc4c2)C(=O)[C@@H]13` (some centres not stated), for which the composite z-score was -0.382.
The compound `C=CCOC(=O)[C@@H]1[C@H]2C(=O)O[C@H](c3ccccc3)[C@H](c3ccccc3)N2[C@H](c2ccc(OCCOC(=O)[C@@H]3C[C@@H]4C(=O)N[C@@H](CCCC[N+](C)(C)C)C(=O)N4[C@@H]3c3cccc(OCCO)c3)cc2)[C@@]12C(=O)Nc1ccc(I)cc12` yielded a composite z-score of 1.41.
The compound `CCOC(=O)C[C@H]1[C@H](OC(=O)Cc2ccc3c(c2)OCO3)[C@@H](NC(=O)c2ccc3ccccc3c2)c2cc(OCCCO)ccc2N1C(=O)c1ccccc1` had a composite z-score of 0.375.
`[N-]=[N+]=Nc1ccccc1C[C@]1(C(N)=O)N=C(c2ccc(OCCCO)cc2)O[C@H]1c1ccccc1` came in with a composite z-score of 0.371.
On to `COC(=O)C=C(CC(O)c1cccc(Cl)c1)OC` (configuration not stated), for which the composite z-score is -0.431.
For the compound `Cc1ccc(C(C)CC(O)C2C=CC3C(=O)N(c4ccccc4)C(=O)C3N2Nc2ccc([N+](=O)[O-])cc2)o1` (configuration not stated), the composite z-score was found to be 1.06.
The compound `[N-]=[N+]=Nc1ccccc1C[C@]1(C(=O)NCC(O)CO)N=C(c2ccc(OCCCO)cc2)O[C@H]1c1ccccc1N=[N+]=[N-]` (some centres not stated) had a composite z-score of -0.332.

The target in the next assay is Fibroblast growth factor 2 (Homo sapiens) (UniProt P09038). As to the kind of experiment: basic fibroblast growth factor binding to printed compounds – biochemical, small-molecule microarray, 635/667 nm fluorescence, primary screen (AID 1133). The settings on record: FGF2, fluorescence 635/667, higher = more signal.
Chain of Fibroblast growth factor 2 (Homo sapiens) (P09038 whole entry, looked up): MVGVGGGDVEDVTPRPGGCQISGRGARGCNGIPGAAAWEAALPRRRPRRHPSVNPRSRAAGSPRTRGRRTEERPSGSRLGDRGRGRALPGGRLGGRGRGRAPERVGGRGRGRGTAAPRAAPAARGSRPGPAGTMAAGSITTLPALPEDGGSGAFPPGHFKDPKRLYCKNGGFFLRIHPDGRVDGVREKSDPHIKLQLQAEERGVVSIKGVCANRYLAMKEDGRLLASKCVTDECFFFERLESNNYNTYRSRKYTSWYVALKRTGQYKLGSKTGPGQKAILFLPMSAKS
On to `COCCCNC(=O)[C@@]1(Cc2ccccc2N=[N+]=[N-])N=C(c2ccc(OCCCO)cc2)O[C@H]1c1ccccc1N=[N+]=[N-]`, for which the composite z-score worked out at 0.836.
Still for that read-out and setting: the value for `Cc1ccc(S[C@]2(C(=O)NC(C)C)CC(=O)N(Cc3ccccc3Cl)[C@@H]2c2ccc(CO)cc2I)cc1` was -0.934; that for `CC(C)c1ccc(NN2C(C(O)c3cc(C(F)(F)F)cc(C(F)(F)F)c3)C=CC3C(=O)N(c4ccccc4)C(=O)C32)cc1` (configuration not stated) was -0.313; that for `CCOC(=O)[C@H]1C/C=C/C[C@H](C(=O)OCC)C(=O)O[C@H]2[C@@H](OC)O[C@H](CO)[C@@H](OC(=O)Nc3cccc(F)c3)[C@@H]2OC1=O` was 0.0815.
On to `C=CCC(OC(C)=O)[C@@H]1[C@@H](N(Cc2ccc(-c3cccc(C(F)(F)F)c3)o2)C(=O)c2ccc(-c3ccccc3)cc2)c2cc(OCCCO)ccc2N1C(=O)c1ccc(-c2ccccc2)cc1` (some centres not stated), for which the composite z-score is -0.0003.
Turning to `O=C1O[C@H](c2ccccc2)[C@H](c2ccccc2)N2[C@H]1[C@@H](C(=O)NC[C@H](O)c1ccccc1)[C@]1(C(=O)Nc3ccccc31)[C@H]2c1ccc(OCCO)cc1`, the composite z-score is 0.655.
Compound `C=CCOC(=O)[C@H]1[C@@H]2C(=O)O[C@@H](c3ccccc3)[C@@H](c3ccccc3)N2[C@@H](c2ccc(OCCOC(=O)[C@H]3C[C@H]4C(=O)N5CCC[C@H]5C(=O)N4[C@H]3c3ccc(O)cc3)cc2)[C@]12C(=O)Nc1ccc(I)cc12` yielded a composite z-score of 1.6.
Regarding `O=C1NC(=O)C2C1C=CC(C(O)Cc1ccccc1)N2Nc1ccc(Cl)cc1Cl` (configuration not stated), the composite z-score was -0.644.
On the same count and under the same terms, the same measure for `CN(C)C(=O)[C@]1(Cc2ccccc2N=[N+]=[N-])N=C(c2ccc(OCCCO)cc2)O[C@@H]1c1ccccc1`: 1.58.
Still for that read-out and setting: the value for `COCCOC(=O)N1C(=O)[C@@]2(c3cc(C#CC4=CCCCC4)ccc31)[C@H](C(=O)Nc1nc3ccccc3s1)[C@H]1C(=O)O[C@H](c3ccccc3)[C@H](c3ccccc3)N1[C@@H]2c1ccc(OCCO)cc1` was 0.898.
`C=CC[C@@]1(C(N)=O)N=C(c2ccc(OCCCO)cc2)O[C@@H]1c1ccccc1CN=[N+]=[N-]` returned a composite z-score of 0.107.
Consider `C#CCN(CC1=CCCCC1)[C@H](c1ccccc1Br)[C@@H](O)Cc1ccccc1`, for which the composite z-score was -1.05.
For `COc1ccc(C(=O)Nc2ccc(CN3C(=O)[C@@]4(O[C@@H](CCO)[C@H]([Si](C)(C)c5ccc(OC)cc5)[C@H]4C)c4ccccc43)cc2)cc1`, the composite z-score was determined as 1.55.
Regarding `COC(=O)[C@@]1(Cc2ccc(F)cc2)[C@H]2c3cc(C(=O)N(C)C)n(CC4CC4)c3C[C@H]2CN1C(=O)c1ccccc1`, the composite z-score is -0.272.
`O=C(NCc1ccc(F)cc1)[C@H]1C[C@H]2C(=O)N[C@@H](Cc3ccccc3)C(=O)N2[C@H]1c1ccc(O)cc1` registered a composite z-score of 1.59.
In the case of `COc1ccc(C(=O)Nc2ccc(CN3C(=O)[C@@]4(O[C@@H](CC(=O)N5CCC[C@H]5CO)[C@H]([Si](C)(C)c5ccc(OC)cc5)[C@H]4C)c4ccccc43)cc2)cc1`, the composite z-score is 1.68.
`CN(C)CCCNC(=O)[C@@]1(c2ccc([N+](=O)[O-])cc2)CC(=O)N(C2CCCCC2)[C@@H]1c1ccc(CO)cc1` yielded a composite z-score of -0.209.
Compound `C=CCN1C(=O)[C@@]2(O[C@@H](CCO)[C@H]([Si](C)(C)c3ccc(OC)cc3)[C@H]2C)c2cc(NC(=O)c3ccc(OC)cc3)ccc21` gave a composite z-score of 1.2.
With `C=C(CCCC)/C(=C/C[C@@H](OC(C)=O)c1ccccc1OCCO)c1cnc2ccccc2c1`, the composite z-score turned out to be 0.908.
`COC(=O)[C@@]1(Cc2ccc(OC)cc2)[C@H]2c3cc(C(=O)N(C)C)n(Cc4cccc5ccccc45)c3C[C@H]2CN1C(=O)c1ccccc1` had a composite z-score of -0.225.
Still for that read-out and setting: the same measure for `CC(=O)NCCCC[C@@H]1NC(=O)[C@@H]2C[C@H](C(=O)NCCCCCCNC(=O)CS)[C@H](c3cccc(OCCO)c3)N2C1=O`: 1.59; for `COCCOC(=O)N1C(=O)[C@@]2(c3cc(C#CCNC(N)=O)ccc31)[C@H](C(=O)NC[C@H](O)c1ccccc1)[C@H]1C(=O)O[C@H](c3ccccc3)[C@H](c3ccccc3)N1[C@@H]2c1ccccc1OCCO`: 0.73.
Regarding `COC(=O)[C@@]1(Cc2ccc(OC)cc2)[C@H]2c3cc(C(=O)N4CCCC4)n(Cc4ccccc4)c3C[C@H]2CN1C(=O)c1ccccc1`, the composite z-score is -0.368.
`C=C(CCCC)C(=O)CC[C@@H](OC(=O)c1cccnc1)c1ccc(CO)o1` yielded a composite z-score of 1.47.
Consider `COc1ccc(C(=O)O[C@H]2CC[C@]3(C)C4=C(CCC3C2(C)C)[C@]2(C)CC[C@H]([C@H](C)CCCC(C)C)[C@@]2(C)CC4)cc1` (some centres not stated), for which the composite z-score amounted to 0.483.
`[N-]=[N+]=NCc1ccccc1[C@@H]1OC(c2ccc(OCCCO)cc2)=N[C@]1(Cc1ccccc1N=[N+]=[N-])C(=O)N1CCOCC1` came in with a composite z-score of 1.66.
On to `COc1ccc([Si](C)(C)[C@@H]2[C@@H](CC(=O)N3Cc4ccccc4C[C@H]3CO)O[C@]3(C(=O)N(C)c4c(Br)cc(C)cc43)[C@H]2C)cc1`, for which the composite z-score turned out to be 1.65.
Consider `C=CC[C@@]1(C(=O)NCc2ccccc2)N=C(c2ccc(OCCCO)cc2)O[C@@H]1c1ccccc1N=[N+]=[N-]`, for which the composite z-score amounted to 0.281.
The compound `CC(CO)N1C(=O)[C@@H]2C3C(=O)OCCC/C=C\[C@H]3OC23C=CCN(c2ccc4ccccc4c2)C(=O)[C@@H]13` (some centres not stated) came in with a composite z-score of -0.865.
The same measure, in the same setting: the same measure for `C=CCOC(=O)[C@@H]1[C@H]2C(=O)O[C@H](c3ccccc3)[C@H](c3ccccc3)N2[C@H](c2ccc(OCCOC(=O)[C@@H]3C[C@@H]4C(=O)N[C@@H](CCCC[N+](C)(C)C)C(=O)N4[C@@H]3c3cccc(OCCO)c3)cc2)[C@@]12C(=O)Nc1ccc(I)cc12`: 1.79; for `CCOC(=O)C[C@H]1[C@H](OC(=O)Cc2ccc3c(c2)OCO3)[C@@H](NC(=O)c2ccc3ccccc3c2)c2cc(OCCCO)ccc2N1C(=O)c1ccccc1`: 0.111; for `[N-]=[N+]=Nc1ccccc1C[C@]1(C(N)=O)N=C(c2ccc(OCCCO)cc2)O[C@H]1c1ccccc1`: -0.768.
Take `COC(=O)C=C(CC(O)c1cccc(Cl)c1)OC` (configuration not stated): the composite z-score is -0.0579.
In the case of `Cc1ccc(C(C)CC(O)C2C=CC3C(=O)N(c4ccccc4)C(=O)C3N2Nc2ccc([N+](=O)[O-])cc2)o1` (configuration not stated), the composite z-score stood at 0.232.
Turning to `[N-]=[N+]=Nc1ccccc1C[C@]1(C(=O)NCC(O)CO)N=C(c2ccc(OCCCO)cc2)O[C@H]1c1ccccc1N=[N+]=[N-]` (some centres not stated), the composite z-score is -0.83.
